Laboratory results: publication PMC7862700, “An all-to-all approach to the identification of sequence-specific readers for epigenetic DNA modifications on cytosine”

Columns and labels:
Assay in all cases: DAPPL (digital affinity profiling via proximity ligation, sequencing); 10 mM Tris-HCl pH 7.5, 50 mM NaCl, 1 mM DTT, 4% glycerol, room temperature, 30 min; GST-TFs on glutathione beads, 16-mer random dsDNA library, 0.1% formaldehyde crosslink after washing; high values mean tight binding
Conditions in all cases: protein: recombinant; tags: N-terminal GST; dsDNA, one strand shown
ELK1 = target: T1, ELK1 (Homo sapiens, UniProt P19419 1-428)
T1 sequence: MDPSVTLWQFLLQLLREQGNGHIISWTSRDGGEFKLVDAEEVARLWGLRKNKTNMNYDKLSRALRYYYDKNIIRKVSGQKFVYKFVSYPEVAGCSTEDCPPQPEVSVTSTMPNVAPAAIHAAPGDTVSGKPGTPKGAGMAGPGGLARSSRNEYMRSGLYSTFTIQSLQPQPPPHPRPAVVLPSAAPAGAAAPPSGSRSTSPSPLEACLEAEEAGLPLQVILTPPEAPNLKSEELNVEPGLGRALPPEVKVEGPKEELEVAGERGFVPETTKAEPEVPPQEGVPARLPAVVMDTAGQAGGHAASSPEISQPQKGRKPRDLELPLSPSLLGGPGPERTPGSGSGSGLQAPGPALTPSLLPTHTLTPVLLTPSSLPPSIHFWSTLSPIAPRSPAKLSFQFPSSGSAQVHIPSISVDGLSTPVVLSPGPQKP
Procedure, shortened: (§1)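 Human transcription factors fused to GST were expressed in yeast, captured on glutathione beads, given DNA barcodes and pooled with a GST-only negative control. Pools were incubated with 200 nmole of a 16-mer random double-stranded DNA library in Tris/NaCl/DTT/glycerol buffer at room temperature for 30 min. They were then washed, crosslinked with 0.1% formaldehyde, proximity-ligated (BsaI/T4 ligase, 1 h, 37 °C), PCR-amplified and sequenced on an Illumina NextSeq500. Binding signal is each 6-mer's read frequency for a factor divided by its frequency for the GST control.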

GABPA = target: T2, GABPA (Homo sapiens, UniProt Q06546 1-454)
T2 sequence: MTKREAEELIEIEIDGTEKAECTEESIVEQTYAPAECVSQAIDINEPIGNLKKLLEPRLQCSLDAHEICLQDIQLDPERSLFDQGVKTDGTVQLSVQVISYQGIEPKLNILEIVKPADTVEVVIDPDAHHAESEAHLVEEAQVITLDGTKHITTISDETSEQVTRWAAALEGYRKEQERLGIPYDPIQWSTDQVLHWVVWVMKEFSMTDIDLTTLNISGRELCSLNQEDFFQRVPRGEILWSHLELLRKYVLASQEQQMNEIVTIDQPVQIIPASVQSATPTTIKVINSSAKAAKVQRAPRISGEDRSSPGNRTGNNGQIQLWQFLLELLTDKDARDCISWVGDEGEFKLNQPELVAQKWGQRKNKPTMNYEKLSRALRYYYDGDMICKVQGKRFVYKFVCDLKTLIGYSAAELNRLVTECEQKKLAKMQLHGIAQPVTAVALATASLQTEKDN
Procedure, shortened: as §1

ERG = target: T3, ERG (Homo sapiens, UniProt P11308 1-479)
T3 sequence: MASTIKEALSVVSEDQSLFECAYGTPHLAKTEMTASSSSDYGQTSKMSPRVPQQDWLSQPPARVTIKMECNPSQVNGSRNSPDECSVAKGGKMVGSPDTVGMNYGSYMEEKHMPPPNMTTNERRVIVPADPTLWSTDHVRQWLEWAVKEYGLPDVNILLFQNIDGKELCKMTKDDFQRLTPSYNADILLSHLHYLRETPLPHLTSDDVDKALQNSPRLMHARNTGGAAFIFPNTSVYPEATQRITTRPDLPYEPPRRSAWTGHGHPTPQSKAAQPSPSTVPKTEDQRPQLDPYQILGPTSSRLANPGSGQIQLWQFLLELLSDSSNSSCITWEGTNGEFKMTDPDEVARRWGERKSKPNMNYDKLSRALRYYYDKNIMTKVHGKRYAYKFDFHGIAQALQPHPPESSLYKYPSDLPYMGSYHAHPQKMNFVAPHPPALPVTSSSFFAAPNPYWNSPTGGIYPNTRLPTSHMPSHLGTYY
Procedure, shortened: as §1

ELF1 = ELF1 (Homo sapiens, UniProt P32519 1-619)
Procedure, shortened: as §1

EHF = target: T4, EHF (Homo sapiens, UniProt Q9NZC4 1-300)
T4 sequence: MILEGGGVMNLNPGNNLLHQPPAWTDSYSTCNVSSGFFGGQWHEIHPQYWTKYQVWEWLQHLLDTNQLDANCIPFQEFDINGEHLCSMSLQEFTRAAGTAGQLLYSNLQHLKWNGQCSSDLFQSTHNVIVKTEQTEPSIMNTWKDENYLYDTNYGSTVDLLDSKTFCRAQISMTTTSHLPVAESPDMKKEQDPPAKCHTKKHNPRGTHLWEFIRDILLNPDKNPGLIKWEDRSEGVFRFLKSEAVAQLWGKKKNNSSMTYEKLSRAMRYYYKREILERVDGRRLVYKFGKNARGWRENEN
Procedure, shortened: as §1

SPIB = SPIB (Homo sapiens, UniProt Q01892 1-262)
Procedure, shortened: as §1

FEV = target: T5, FEV (Homo sapiens, UniProt Q99581 1-238)
T5 sequence: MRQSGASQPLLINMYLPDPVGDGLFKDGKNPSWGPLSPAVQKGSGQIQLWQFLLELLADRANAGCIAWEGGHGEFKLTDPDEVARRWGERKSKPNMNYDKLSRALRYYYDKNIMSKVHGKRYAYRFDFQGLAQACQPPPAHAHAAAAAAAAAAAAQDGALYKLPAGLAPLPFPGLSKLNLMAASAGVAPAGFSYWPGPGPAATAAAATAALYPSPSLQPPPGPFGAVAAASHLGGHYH
Procedure, shortened: as §1

ETV5 = ETV5 (Homo sapiens, UniProt P41161 1-510)
Procedure, shortened: as §1

ELF4 = ELF4 (Homo sapiens, UniProt Q99607 1-663)
Procedure, shortened: as §1

ELK4 = target: T6, ELK4 (Homo sapiens, UniProt P28324-2 1-405)
T6 sequence: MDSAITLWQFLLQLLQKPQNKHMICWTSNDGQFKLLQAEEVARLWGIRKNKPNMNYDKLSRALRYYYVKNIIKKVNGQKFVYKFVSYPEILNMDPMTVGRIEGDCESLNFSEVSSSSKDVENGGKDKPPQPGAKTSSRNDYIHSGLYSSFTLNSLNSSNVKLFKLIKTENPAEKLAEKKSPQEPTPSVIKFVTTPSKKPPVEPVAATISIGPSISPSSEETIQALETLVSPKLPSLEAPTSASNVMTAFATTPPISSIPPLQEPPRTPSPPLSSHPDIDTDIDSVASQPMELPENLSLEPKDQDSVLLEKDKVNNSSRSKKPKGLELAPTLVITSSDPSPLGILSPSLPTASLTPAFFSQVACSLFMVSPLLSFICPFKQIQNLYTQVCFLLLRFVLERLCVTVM
Procedure, shortened: as §1

ELF1, sequence (P32519 whole entry): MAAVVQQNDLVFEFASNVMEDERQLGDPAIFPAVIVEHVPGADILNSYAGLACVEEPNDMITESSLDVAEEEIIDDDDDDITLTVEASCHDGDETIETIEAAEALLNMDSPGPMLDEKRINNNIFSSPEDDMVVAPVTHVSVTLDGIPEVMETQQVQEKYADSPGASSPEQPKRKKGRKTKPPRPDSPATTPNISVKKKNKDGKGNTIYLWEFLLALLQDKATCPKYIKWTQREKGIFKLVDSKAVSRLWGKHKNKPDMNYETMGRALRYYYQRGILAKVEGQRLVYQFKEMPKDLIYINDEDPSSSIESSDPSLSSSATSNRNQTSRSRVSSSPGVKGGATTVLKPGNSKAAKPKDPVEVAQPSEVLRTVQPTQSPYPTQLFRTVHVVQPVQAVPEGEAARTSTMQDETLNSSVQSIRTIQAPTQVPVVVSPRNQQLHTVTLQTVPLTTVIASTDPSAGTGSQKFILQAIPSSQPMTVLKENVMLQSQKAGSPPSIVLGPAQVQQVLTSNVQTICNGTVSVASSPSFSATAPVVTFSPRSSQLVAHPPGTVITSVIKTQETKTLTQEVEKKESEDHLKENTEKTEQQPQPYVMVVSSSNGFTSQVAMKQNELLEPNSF
ETV5, sequence (P41161 whole entry): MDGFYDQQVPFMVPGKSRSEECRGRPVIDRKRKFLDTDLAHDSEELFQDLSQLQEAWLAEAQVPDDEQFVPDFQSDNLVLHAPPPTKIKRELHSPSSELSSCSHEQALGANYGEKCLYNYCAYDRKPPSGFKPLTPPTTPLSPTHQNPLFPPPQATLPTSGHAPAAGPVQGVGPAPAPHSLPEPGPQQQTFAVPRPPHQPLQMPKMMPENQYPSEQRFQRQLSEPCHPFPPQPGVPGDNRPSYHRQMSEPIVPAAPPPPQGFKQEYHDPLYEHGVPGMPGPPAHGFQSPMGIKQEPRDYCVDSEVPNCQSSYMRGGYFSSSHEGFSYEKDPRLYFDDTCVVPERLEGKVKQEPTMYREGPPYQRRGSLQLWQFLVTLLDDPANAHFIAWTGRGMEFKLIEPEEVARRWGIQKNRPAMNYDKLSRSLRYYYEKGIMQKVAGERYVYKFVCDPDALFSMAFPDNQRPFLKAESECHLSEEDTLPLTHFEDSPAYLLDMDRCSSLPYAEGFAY
SPIB, sequence (Q01892 whole entry): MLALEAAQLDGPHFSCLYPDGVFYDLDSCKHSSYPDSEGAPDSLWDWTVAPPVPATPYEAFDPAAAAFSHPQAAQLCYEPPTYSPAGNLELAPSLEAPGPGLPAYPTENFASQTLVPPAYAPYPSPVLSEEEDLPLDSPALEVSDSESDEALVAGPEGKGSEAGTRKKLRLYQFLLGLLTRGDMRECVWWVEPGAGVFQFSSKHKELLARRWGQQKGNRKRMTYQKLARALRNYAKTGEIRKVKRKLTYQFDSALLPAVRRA
ELF4, sequence (Q99607 whole entry): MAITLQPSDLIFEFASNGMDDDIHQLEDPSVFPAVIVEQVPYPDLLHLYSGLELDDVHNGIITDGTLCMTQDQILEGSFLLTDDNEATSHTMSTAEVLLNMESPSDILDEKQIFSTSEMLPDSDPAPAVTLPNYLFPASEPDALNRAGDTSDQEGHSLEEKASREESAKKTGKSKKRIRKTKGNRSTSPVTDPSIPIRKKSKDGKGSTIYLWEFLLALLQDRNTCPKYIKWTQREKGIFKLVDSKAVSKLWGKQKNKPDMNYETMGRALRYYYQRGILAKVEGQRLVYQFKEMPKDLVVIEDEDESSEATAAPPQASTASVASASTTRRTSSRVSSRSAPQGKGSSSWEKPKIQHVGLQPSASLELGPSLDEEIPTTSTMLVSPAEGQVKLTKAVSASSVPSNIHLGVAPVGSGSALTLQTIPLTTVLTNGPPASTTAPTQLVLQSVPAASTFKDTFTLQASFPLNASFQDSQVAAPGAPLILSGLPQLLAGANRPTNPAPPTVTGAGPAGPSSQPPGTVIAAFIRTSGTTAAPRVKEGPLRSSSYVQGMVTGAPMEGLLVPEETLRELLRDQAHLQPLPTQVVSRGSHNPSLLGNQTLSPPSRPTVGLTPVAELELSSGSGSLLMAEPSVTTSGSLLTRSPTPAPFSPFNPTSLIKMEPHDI

## CCCAAA
ELK1
  binding signal: 1.15 fold enrichment (6-mer frequency, TF over GST control)
GABPA
  binding signal: 1.17 fold enrichment (6-mer frequency, TF over GST control)
ERG
  binding signal: 1.13 fold enrichment (6-mer frequency, TF over GST control)
ELF1
  binding signal: 1.18 fold enrichment (6-mer frequency, TF over GST control)
EHF
  binding signal: 1.12 fold enrichment (6-mer frequency, TF over GST control)
SPIB
  binding signal: 1.14 fold enrichment (6-mer frequency, TF over GST control)
FEV
  binding signal: 1.08 fold enrichment (6-mer frequency, TF over GST control)
ETV5
  binding signal: 1.07 fold enrichment (6-mer frequency, TF over GST control)
ELF4
  binding signal: 1.17 fold enrichment (6-mer frequency, TF over GST control)
ELK4
  binding signal: 1.06 fold enrichment (6-mer frequency, TF over GST control)
